# Calls of active or inactive are those of the source. Unless noted, no rule for the calls is given here.
# What was measured:
# [1] = HepG2 liver cancer cell viability effects, profiling panel, resazurin fluorescence, 24 h, PK04 Diversity Set (AID 1172); settings: higher = more signal
# [2] = basal S. cerevisiae growth modulation, no modifier, primary screen, OD600, strain BY4716, 24 h, basal condition (AID 1173); settings: OD600, 24 h, higher = more signal, called active from +8 up or from −8 down
# [3] = MM1S myeloma cell viability, profiling panel, resazurin fluorescence, basal, 24 h, PK04 Diversity Set (AID 1174); settings: higher = more signal, called active from +8 up or from −8 down;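 also: MM1S multiple myeloma cell line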
# [4] = target: Dihydroorotate dehydrogenase (quinone), mitochondrial (Plasmodium falciparum (isolate 3D7)) (UniProt Q08210); assay: PfDHODH enzyme inhibitors, primary screen, biochemical, C-terminal His tag, absorbance 600 nm (AID 1175); settings: DCIP absorbance 600 nm, higher = more signal, called active from +8 up or from −8 down;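 also: recombinant parasite enzyme with a five histidine tag at its C terminus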
# Dihydroorotate dehydrogenase (quinone), mitochondrial (Plasmodium falciparum (isolate 3D7)), sequence (Q08210 whole entry, looked up): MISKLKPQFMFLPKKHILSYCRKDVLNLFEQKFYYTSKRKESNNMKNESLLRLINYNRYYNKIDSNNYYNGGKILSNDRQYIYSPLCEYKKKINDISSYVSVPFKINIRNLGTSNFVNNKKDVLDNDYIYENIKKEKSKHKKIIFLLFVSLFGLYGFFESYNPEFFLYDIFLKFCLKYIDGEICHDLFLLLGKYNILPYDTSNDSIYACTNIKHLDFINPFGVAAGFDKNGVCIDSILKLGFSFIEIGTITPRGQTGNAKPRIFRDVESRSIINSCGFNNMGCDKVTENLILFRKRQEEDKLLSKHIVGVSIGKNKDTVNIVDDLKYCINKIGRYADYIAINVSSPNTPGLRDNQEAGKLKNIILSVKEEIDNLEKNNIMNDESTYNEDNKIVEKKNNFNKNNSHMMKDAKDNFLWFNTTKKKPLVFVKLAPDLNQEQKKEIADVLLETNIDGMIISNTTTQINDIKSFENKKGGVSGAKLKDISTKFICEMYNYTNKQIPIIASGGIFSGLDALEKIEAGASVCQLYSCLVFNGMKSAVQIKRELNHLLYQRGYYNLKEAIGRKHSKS
# [5] = P. aeruginosa biofilm formation inhibitors, primary screen, strain PAO1, LB-PBS medium, absorbance 600 nm (AID 1176); settings: P. aeruginosa PAO1 growth/biofilm, A600, 12 h; higher = more signal
# [6] = S. cerevisiae RM11-1a growth modifiers, primary screen, strain RM11-1a, OD600, basal, 24 h (AID 1177); settings: OD600, 24 h, higher = more signal, called active from +8 up or from −8 down;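 also: cultures grown under basal conditions with no added stressor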
# [7] = E. coli acrAB mutant growth effects, primary screen, E. coli filamentation inducers, strain DRC39, OD650, 24 h (AID 1178); settings: higher = more signal, called active from +8 up or from −8 down;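 also: growth measured as culture turbidity by optical density at 650 nm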
# [8] = E. coli acrAB mutant growth effects, primary screen, E. coli filamentation inducers, strain DRC39, OD650, 48 h (AID 1179);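 also: screen aims at cell division blockers that make cells filament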; settings: E. coli DRC39 delta-acrAB growth, higher = more signal, called active from +8 up or from −8 down
# [9] = RPMI8226 myeloma cell viability, profiling panel, resazurin fluorescence, basal, 24 h, PK04 Diversity Set (AID 1180); settings: higher = more signal;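 also: RPMI8826 multiple myeloma cell line at 5000 cells per well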
# [10] = target: E3 ubiquitin-protein ligase XIAP (Homo sapiens) (UniProt P98170); assay: XIAP binders, primary screen, biophysical, small-molecule microarray, fluorescence 635 nm (AID 1181); settings: small-molecule microarray binding, higher = more signal;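 also: score merges 667 nm emission and signal to noise over triplicate slides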
# E3 ubiquitin-protein ligase XIAP (Homo sapiens), sequence (P98170 whole entry, looked up): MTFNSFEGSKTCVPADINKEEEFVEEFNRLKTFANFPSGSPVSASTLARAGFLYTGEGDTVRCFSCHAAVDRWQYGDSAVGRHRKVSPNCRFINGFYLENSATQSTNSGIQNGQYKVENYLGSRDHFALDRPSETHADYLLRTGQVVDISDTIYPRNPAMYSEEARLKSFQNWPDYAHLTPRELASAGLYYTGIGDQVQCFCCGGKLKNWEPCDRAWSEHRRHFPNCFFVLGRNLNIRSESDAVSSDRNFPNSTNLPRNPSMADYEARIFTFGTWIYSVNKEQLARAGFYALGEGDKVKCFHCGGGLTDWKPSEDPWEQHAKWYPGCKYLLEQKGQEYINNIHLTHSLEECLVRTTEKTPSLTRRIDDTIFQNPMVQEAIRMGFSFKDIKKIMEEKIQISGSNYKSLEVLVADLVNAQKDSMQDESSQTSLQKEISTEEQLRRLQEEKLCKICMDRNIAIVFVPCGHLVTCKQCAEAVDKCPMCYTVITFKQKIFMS
# [11] = test system: XIP peptide (Xip251-270) binding; assay: small-molecule binders of XIP peptide, primary screen, biochemical, small-molecule microarray, fluorescence 635/667 nm, 0.1 µg/mL protein (AID 1182); settings: fluorescent protein binding, 635 nm, higher = more signal, called active from +8 up or from −8 down
# [12] = test system: XIP peptide (Xip251-270); assay: small-molecule binders of XIP peptide, primary screen, biochemical, small-molecule microarray, fluorescence 635/667 nm, 0.5 µg/mL protein (AID 1183); settings: small-molecule microarray binding, fluorescence 635 nm; higher = more signal
# [13] = Plasmodium falciparum growth inhibition, primary screen, strain 3D7, DAPI fluorescence, 100 nL (AID 1184);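 also: parasites grown inside human red blood cells in medium with human serum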; settings: P. falciparum 3D7 growth, 3 d, higher = more signal
# [14] = target: Homeobox protein Hox-A13 (Mus musculus) (UniProt Q62424); assay: inhibitors of HoxA13-DNA binding, primary screen, biochemical, fluorescence polarization, labeled oligonucleotide (AID 1185); settings: 15 min, higher = more signal, called active from +8 up or from −8 down
# Homeobox protein Hox-A13 (Mus musculus), sequence (Q62424 whole entry, looked up): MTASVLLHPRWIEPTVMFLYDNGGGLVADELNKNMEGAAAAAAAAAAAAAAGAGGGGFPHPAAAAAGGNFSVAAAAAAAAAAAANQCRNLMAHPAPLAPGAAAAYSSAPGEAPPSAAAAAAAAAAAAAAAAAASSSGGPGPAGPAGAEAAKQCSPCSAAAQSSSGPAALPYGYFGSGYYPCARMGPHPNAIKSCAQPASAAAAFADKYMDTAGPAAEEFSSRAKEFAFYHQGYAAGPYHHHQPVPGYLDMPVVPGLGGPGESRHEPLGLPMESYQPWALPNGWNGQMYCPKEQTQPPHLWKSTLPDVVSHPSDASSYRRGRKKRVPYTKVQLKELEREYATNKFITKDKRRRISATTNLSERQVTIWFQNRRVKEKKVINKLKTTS
# [15] = inhibitors of hydroxyurea-induced Chk1 phosphorylation, primary screen, imaging, HeLa, phospho-Chk1 antibody, percent positive cells (AID 1186); settings: hydroxyurea-induced phospho-Chk1 immunofluorescence imaging, higher = more signal
# [16] = inhibitors of hydroxyurea-induced Chk1 phosphorylation, primary screen, imaging, HeLa, phospho-Chk1 nuclear intensity (AID 1187); settings: hydroxyurea-induced phospho-Chk1 immunofluorescence imaging, higher = more signal
SMILES,z-score [1],z-score [2],z-score [3],composite z-score [4],z-score [5],z-score [6],z-score [7],z-score [8],z-score [9],composite z-score [10],composite z-score [11],composite z-score [12],z-score [13],z-score [14],z-score [15],z-score [16]
CN(C)CCCC[C@@H]1NC(=O)[C@H]2C[C@@H](C(=O)NCCCCCNC(=O)CS)[C@@H](c3ccc(O)cc3)N2C1=O,-0.0707,-0.691 (inactive),0.518 (inactive),0.419 (inactive),-0.13 (inactive),-0.158 (inactive),-0.297 (inactive),0.326 (inactive),0.108,-0.0344,-0.276 (inactive),0.903,-0.282,-2.09 (inactive),0.358 (inactive),0.155 (inactive)
CC(C)N1C(=O)c2ccccc2[C@](C)(C(=O)NCCCN(C)C)[C@@H]1c1ccc(CO)cc1,0.257,-0.919 (inactive),0.627 (inactive),0.0044 (inactive),-0.522 (inactive),-0.283 (inactive),0.0957 (inactive),-0.429 (inactive),0.842,0.0871,0.289 (inactive),0.431,0.191,-1.73 (inactive),0.0165 (inactive),0.149 (inactive)
C=C(C(=O)CC[C@@H](OC(C)=O)c1ccc(OCCO)cc1)C(C)C,0.0804,-0.99 (inactive),-0.522 (inactive),-1.51 (inactive),1.48 (inactive),0.156 (inactive),-0.248 (inactive),-0.227 (inactive),-0.271,0.612,0.564 (inactive),0.101,-1.42,-3.67 (inactive),0.598 (inactive),0.147 (inactive)
CN1C(=O)C2C(C1=O)C1C=C(c3ccc(CO)cc3)C2C(C2CC2)N1Cc1cc2c(cc1Br)OCO2 (centres undefined),-0.698,-2.01 (inactive),-1.31 (inactive),-2.33 (inactive),0.0061 (inactive),-0.889 (inactive),0.101 (inactive),-0.0102 (inactive),-1.47,0.111,2.71 (inactive),0.832,-2.16,-4.5 (inactive),-0.369 (inactive),-0.327 (inactive)
COC(=O)[C@@]1(Cc2ccc(F)cc2)[C@H]2c3cc(C(=O)N4CCCC4)n(CCc4ccc(OC)c(Br)c4)c3C[C@H]2CN1C(=O)c1ccccc1,-1.25,0.836 (inactive),-2.83 (inactive),-0.163 (inactive),1.07 (inactive),0.264 (inactive),-0.588 (inactive),0.123 (inactive),-4.16,0.183,-0.0505 (inactive),0.557,-1.58,-2.27 (inactive),-1.03 (inactive),-0.872 (inactive)
COC(=O)[C@@]1(Cc2ccccc2)[C@H]2c3cc(C(=O)N(C)C)n(Cc4ccccc4)c3C[C@H]2CN1C(=O)c1ccccc1,-0.853,2.1 (inactive),-1.5 (inactive),-0.252 (inactive),0.246 (inactive),1.6 (inactive),-0.656 (inactive),-0.411 (inactive),-1.05,0.294,0.394 (inactive),0.225,-1.43,-5.49 (inactive),1.54 (inactive),0.928 (inactive)
C=C(COC)/C(=C/C[C@H](OC(C)=O)c1ccccc1OCCO)c1cnc2ccccc2c1,-0.192,1.36 (inactive),-0.885 (inactive),-2.14 (inactive),1.57 (inactive),1.19 (inactive),-0.447 (inactive),-0.334 (inactive),-0.784,-0.173,0.384 (inactive),0.0219,-2.82,-5.24 (inactive),0.134 (inactive),0.19 (inactive)
C=C(CCCC)C(=O)CC[C@H](OC(C)=O)c1ccc(CO)o1,-0.658,-0.948 (inactive),0.982 (inactive),-1.66 (inactive),-0.0221 (inactive),0.285 (inactive),0.668 (inactive),-0.968 (inactive),0.496,0.343,0.35 (inactive),0.0921,-1.82,-3.62 (inactive),-0.059 (inactive),-0.222 (inactive)
O=C1C[C@@](C(=O)O)(c2ccc([N+](=O)[O-])cc2)[C@@H](c2ccc(CO)cc2I)N1CC12CC3CC(CC(C3)C1)C2,-1.79,-4.78 (inactive),-5.9 (inactive),-1.49 (inactive),1.34 (inactive),-0.326 (inactive),-0.401 (inactive),-0.0671 (inactive),-6,-0.17,0.862 (inactive),0.771,-1.92,-5.13 (inactive),0.288 (inactive),0.285 (inactive)
CC(C)(C)OC(=O)CC[C@]1(C(=O)NCC(O)CO)N=C(c2ccc(OCCCO)cc2)O[C@H]1c1ccccc1CN=[N+]=[N-] (some centres undefined),-0.206,-0.694 (inactive),-0.918 (inactive),-0.59 (inactive),1.65 (inactive),-0.591 (inactive),-0.185 (inactive),-0.659 (inactive),-0.483,0.049,3.09 (inactive),0.878,-0.121,-5.33 (inactive),-0.029 (inactive),0.402 (inactive)
COCC1=C([C@H](O)CCc2ccccc2)[C@H](CO)[C@@H]2C(=O)N(Cc3ccccc3)C(=O)[C@@H]2C1,-0.062,-1.55 (inactive),0.0871 (inactive),-1.91 (inactive),-0.295 (inactive),0.723 (inactive),1.09 (inactive),0.738 (inactive),0.449,-0.031,-0.0534 (inactive),0.155,-0.54,-5.17 (inactive),-0.955 (inactive),-0.946 (inactive)
C[C@]1(C(=O)NCC(F)(F)F)c2ccccc2C(=O)N(Cc2cc(F)cc(C(F)(F)F)c2)[C@H]1c1ccc(CO)cc1,0.378,-0.459 (inactive),-0.191 (inactive),-0.191 (inactive),1.32 (inactive),-0.401 (inactive),-0.0567 (inactive),-0.376 (inactive),0.532,-0.0884,0.362 (inactive),0.473,-1.31,-3.68 (inactive),0.305 (inactive),0.388 (inactive)
CCCNC(=O)[C@@]1(C)c2ccccc2C(=O)N(C(C)C)[C@H]1c1ccc(CO)cc1,0.241,-0.619 (inactive),0.148 (inactive),-0.44 (inactive),0.332 (inactive),-0.531 (inactive),-0.252 (inactive),-0.516 (inactive),0.0567,-0.0553,-0.358 (inactive),-0.395,-1.46,-3.3 (inactive),-0.017 (inactive),-0.211 (inactive)
O=C1O[C@@H](c2ccccc2)[C@@H](c2ccccc2)N2[C@@H](c3ccccc3OCCO)[C@]3(C(=O)Nc4ccc(C#CC5(O)CCCCCC5)cc43)[C@@H](C(=O)NC[C@H](O)c3ccccc3)[C@H]12,-2.02,0.934 (inactive),-7.38 (inactive),-0.516 (inactive),1.66 (inactive),2.41 (inactive),-0.0933 (inactive),-0.0241 (inactive),-7.19,0.0264,0.487 (inactive),0.76,-1.96,-2.71 (inactive),-0.213 (inactive),0.0361 (inactive)
COc1ccc(C(=O)Nc2cccc(CN3C(=O)[C@@]4(O[C@@H](CCn5cc([C@H](O)c6ccccc6)nn5)[C@H]([Si](C)(C)c5ccc(OC)cc5)[C@H]4C)c4ccccc43)c2)cc1,-2.55,-1.74 (inactive),-6.53 (inactive),-0.0516 (inactive),1.38 (inactive),0.588 (inactive),0.259 (inactive),-0.237 (inactive),-6.13,-0.0228,0.0252 (inactive),0.575,-2.31,0.472 (inactive),-0.694 (inactive),-1.14 (inactive)
COc1ccc([Si](C)(C)[C@@H]2[C@@H](CCO)O[C@]3(C(=O)N(Cc4ccccc4)c4ccc(N(C=O)c5ccccc5)cc43)[C@H]2C)cc1,-0.131,1.59 (inactive),-1.54 (inactive),0.186 (inactive),3.19 (inactive),5.4 (inactive),1.23 (inactive),0.843 (inactive),-1.6,0.0031,0.581 (inactive),0.573,-2.79,-0.204 (inactive),-1.32 (inactive),-0.697 (inactive)
CCCC[C@@H]1C[C@H]1[C@@H](NC(=O)c1ccccc1)c1ccccc1,0.237,1.21 (inactive),-0.694 (inactive),-0.113 (inactive),-0.471 (inactive),0.601 (inactive),0.104 (inactive),0.233 (inactive),-1.07,-0.0289,-0.33 (inactive),-0.302,0.328,-1.46 (inactive),0.072 (inactive),-0.0583 (inactive)
CO[C@H]1O[C@H](CO)[C@@H](OC(=O)Nc2ccc3c(c2)OCO3)[C@H](OC(=O)Nc2ccc3c(c2)OCO3)[C@H]1OC(=O)Nc1ccc2c(c1)OCO2,-0.159,1.66 (inactive),-0.798 (inactive),-0.145 (inactive),2.5 (inactive),2.54 (inactive),1.73 (inactive),-0.273 (inactive),-0.511,0.463,2.3 (inactive),0.842,-2.1,-4.78 (inactive),-0.134 (inactive),0.245 (inactive)
CC(C)N1C(=O)c2ccccc2[C@](C)(C(=O)NC2CC2)[C@@H]1c1ccc(CO)cc1,0.989,-0.708 (inactive),0.192 (inactive),-0.231 (inactive),-0.342 (inactive),0.382 (inactive),0.783 (inactive),1.5 (inactive),0.798,-0.0536,-0.318 (inactive),0.0807,-0.335,-1.64 (inactive),-0.119 (inactive),0.0866 (inactive)

# Reference: PubChem BioAssay
